# In PubChem BioAssay (NCATS):
# A number with no mark means an inactive call. Inconclusive results are not listed. Entries that show only a call come without a potency. Active and inactive are the calls of the source. Unless noted, calls follow the shape of the dose curve; as a rule, active = well fitted curve in the direction sought with a large enough effect; inconclusive = small, poorly fitted or top-dose-only effect, or another doubt; inactive = no such curve, though single readings can be large; an effect the other way counts as inactive or inconclusive.
# Tests used:
# [1] = target: Glucocorticoid receptor (Homo sapiens) (UniProt P04150); test: GR-GFP Redistribution (AID 450;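 active = compounds whose dose series gives a full or clear partial fitted curve of increased nuclear translocation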; also: potency is read from the fitted curve at half-maximal effect); details: U2OS GR-GFP nuclear translocation, laser cytometry, 2 h
# [2] = target: Glucocorticoid receptor (Homo sapiens) (UniProt P04150); test: GR-EFC Redistribution (AID 451; calls by dose curve; also: potency is read from the fitted curve at half-maximal effect); details: CHO-K1 GR-EFC translocation, beta-gal luminescence, 2 h
# Summary of the method: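 Translocation of GR-ED fusion to nuclear EA restores b-gal, read by luminescence after 1 h room-temperature detection. Engineered CHO-K1 biosensor cells, 1,000/well, exposed 2 h at 37 C to titrations up to 46 uM final.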
# [3] = target: 3',5'-cyclic-AMP phosphodiesterase 4B (Homo sapiens) (UniProt Q07343); test: qHTS Assay for Inhibitors of PDE-IV (AID 607; active = well fitted activation curve with a large enough effect in the main read-out, with a control signal flat, not every such curve was filed as active)
# Summary of the method: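 The readout is membrane depolarisation from a cAMP-sensing CNG channel, detected with a potential dye at ex 535/em 590. Cells were HEK293-derived (endogenous PDE-IV) at 1000 cells/well, titrated up to 22.9 uM final.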
# [4] = target: Cytochrome P450 3A4 (Homo sapiens) (UniProt P08684); test: qHTS Assay for Activators of Cytochrome P450 3A4 (AID 885); also: nearly all actives have a fitted effect of over 65% in size
# Summary of the method: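 Activators are scored by enhanced luminescence from CYP3A4 conversion of luciferin-PPXE (25uM, equal to KM) to luciferin, after 60 min at RT with an NADPH-regenerating system.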
# [5] = Primary qHTS for small molecule stabilizers of the endoplasmic reticulum resident proteome: Secreted ER Calcium Modulated Protein (SERCaMP) assay (AID 1508630)
# Summary of the method: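 The SH-SY5Y reporter protocol was run at 3 concentrations up to 38.3 uM (primary) or 11 concentrations (follow-up): 16 h compound, 100 nM thapsigargin for 4 h, then extracellular luciferase luminescence.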
# [6] = target: Rap guanine nucleotide exchange factor 3 (Homo sapiens) (UniProt O95398); test: Confirmatory qHTS for antagonist of cAMP-regulated guanine nucleotide exchange factor 3 (EPAC1) (AID 1645880); also: nearly all actives have a fitted effect of over 55% in size; also: potency is read from the fitted curve at half-maximal effect
# Summary of the method: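 Released BODIPY-GDP fluoresces less than Rap1-bound BODIPY-GDP; the signal is followed at 480/540 nm at 5-min intervals over 30 min, after 5 min at room temperature. Reactions contain 100 nM EPAC1, 250 nM RAP1B-BODIPY-GDP and 50 uM GDP; results are normalized to ATA and DMSO.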
# [7] = target: Rap guanine nucleotide exchange factor 3 (Homo sapiens) (UniProt O95398); test: Confirmatory qHTS for agonist of cAMP-regulated guanine nucleotide exchange factor 3 (EPAC1) (AID 1645881);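 also: EPAC1 catalysed release of BODIPY-GDP from Rap1B seen as fluorescence loss; nearly all actives have a fitted effect of over 75% in size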
# [8] = target: Rap guanine nucleotide exchange factor 4 (Homo sapiens) (UniProt Q8WZA2); test: Confirmatory qHTS for agonist of cAMP-regulated guanine nucleotide exchange factor 4 (EPAC2) (AID 1645884);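 also: nucleotide exchange releases bodipy-GDP from Rap1 and this lowers its fluorescence; nearly all actives have a fitted effect of over 65% in size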
# [9] = target: Lysosomal acid glucosylceramidase (Homo sapiens) (UniProt P04062); test: Glucocerebrosidase-p2 (AID 348; in the data active = potency below about 10 µM; also: potency is read from the fitted curve at half-maximal effect); details: purified GBA, blue fluorogenic substrate, 40 min
# Summary of the method: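 Normal human glucocerebrosidase (0.2 nM) with blue fluorogenic substrate (80 uM final) in citrate/phosphate pH 5.9 with 10mM sodium taurocholate, 0.01% tween-20; 40 min RT, NaOH/glycine stop; fluorescence Ex 365/Em 440; AC50 from a titration from 0.6 nM upwards.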
# [10] = AP1 Signaling Pathway (AID 357; active = well fitted curve in either direction with a large enough effect, not every such curve was filed as active); details: ME-180 AP-1-bla reporter, EGF-induced, beta-lactamase ratio, 5 h; at 7.69 µM (top of the series) unless noted
# Summary of the method: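 ME-180 cells with beta-lactamase reporter under AP-1 response element, stimulated with EC50 EGF; compounds tested in titration series, 5 h at 37 °C. CCF4 substrate added 2.5 h at room temperature; 460/530 nm emission ratio gave %activity and AC50.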
# [11] = target: Cytochrome P450 1A2 (Homo sapiens) (UniProt P05177); test: p450-cyp1a2 (AID 410; calls by dose curve; also: potency is read from the fitted curve at half-maximal effect)
# Summary of the method: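 20nM CYP1A2, 100uM Luciferin-ME (=Km), 100mM KPO4; cpd 10 min RT; +NADPH regen, 60 min RT; stop/detect 20 min; luminescence. Normalized to furafylline 57 uM = full inhibition.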
# [12] = NFAT Signaling Pathway (AID 444; active = well fitted curve in either direction with a large enough effect, not every such curve was filed as active;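 also: carbachol stimulus at about its EC50 of 1 µM final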); details: Jurkat NFAT-bla M1, carbachol, beta-lactamase ratio, 5 h; at 7.69 µM (top of the series) unless noted
# Summary of the method: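 Read-out: CCF4 FRET ratio (460 nm/530 nm) after 1 h RT dye loading, used for %activity and AC50 from titration series. Cells: Jurkat NFAT-β-lactamase/M1 line, treated with compound plus 1 uM carbachol for 5 h, 37 °C.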
# [13] = Stat Signaling Pathway (AID 446; active = well fitted curve in either direction with a large enough effect, not every such curve was filed as active;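 also: ME-180 cervical cancer cells given 40 pM IL-6 alongside compound; SIE-controlled beta-lactamase reporter measured as 460/530 nm FRET emission ratio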); details: ME-180 (cervical carcinoma) SIE beta-lactamase reporter, IL-6 stimulated, 5 h; at 7.69 µM (top of the series) unless noted
# Summary of the method: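 Emission at 460 and 530 nm (excitation 405 nm) reports SIE-controlled beta-lactamase in ME-180 cells. Cells received compound with 40 pM IL-6 for 5 hrs at 37 C; data scaled between 300 pM IL-6 and 125 nM JAK-inhibitor controls.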
# [14] = target: Mitogen-activated protein kinase 10 (Mus musculus) (UniProt Q61831); test: JNK3 AlphaScreen Assay (AID 530; active = well fitted curve in either direction with a large enough effect, not every such curve was filed as active;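 also: kinase came from lysate of stimulated human HepG2 cells; signal reports phosphorylation of biotinylated GST-cJun 1-79 at Ser73 with 10 µM ATP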)
# Summary of the method: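 Kinase buffer: 20 mM Tris-HCl pH 7.6, 10 mM MgCl2, 1 mM DTT, 0.1 mM Na3VO4, 0.01% Tween-20; ATP 10 uM. Substrate biotin-GST-cJun(1-79), enzyme from activated HepG2 lysates. Detection by Ser73 phospho-antibody AlphaScreen.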
# [15] = target: Dual specificity protein kinase CLK4 (Homo sapiens) (UniProt Q9HAZ1); test: qHTS Assay for Inhibitors of CDC-like Kinase 4 (Kinase-Glo Assay) (AID 1770); also: nearly all actives have a fitted effect of over 65% in size
# Summary of the method: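 Recombinant human Clk4 (25 nM) phosphorylated RS repeat peptide (100 uM) with 1 uM ATP in Tris pH 7.5/MgCl2/EGTA/DTT/Triton buffer for 4.5 h at room temperature. Residual ATP was quantified by Kinase-Glo luciferase luminescence.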
# [16] = target: Dual specificity protein kinase CLK4 (Homo sapiens) (UniProt Q9HAZ1); test: qHTS Assay for Inhibitors of CDC-like Kinase 4 (ADP-Glo Assay) (AID 1771); also: nearly all actives have a fitted effect of over 70% in size
# Summary of the method: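 25 nM Clk4, 100 uM RS peptide, 1 uM ATP (final); 2 mM MgCl2, 0.5 mM EGTA, 2.5 mM DTT, 0.01% Triton X-100; 1 hr RT. ADP-Glo readout: ATP depletion 45 min, conversion/luciferase 30 min, luminescence.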
# [17] = target: Dual specificity protein kinase CLK4 (Homo sapiens) (UniProt Q9HAZ1); test: qHTS Assay for Inhibitors of CDC-like Kinase 4 (ADP-FP Assay) (AID 1795); also: nearly all actives have a fitted effect of over 60% in size
# Summary of the method: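 Recombinant human Clk4 (6.25 nM) phosphorylated RS repeat peptide (100 uM) with 1 uM ATP in Tris pH 7.5/MgCl2/EGTA/DTT/Triton buffer for one hour. ADP was quantified by Transcreener competitive fluorescence polarization against an ADP calibration curve.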
# [18] = target: Ubiquitin carboxyl-terminal hydrolase 1 (Homo sapiens) (UniProt O94782); test: Inhibitors of USP1/UAF1: Pilot qHTS (AID 504865);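 also: rhodamine fluorescence freed from ubiquitin-rhodamine substrate followed over time; top concentration of the series differs between compounds; nearly all actives have a fitted effect of over 35% in size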
# Summary of the method: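 USP1/UAF1 complex (1nM) preincubated with compound 15 min at room temperature, then Ub-Rho substrate (150nM final) added. Fluorescence read kinetically at 480/540 nm, 6 reads every 60 seconds. Buffer: 50mM HEPES pH 7.8, 0.5mM EDTA, 0.1 mg/ml BSA, 1mM TCEP, 0.01% Tween-20.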
# [19] = target: Rap guanine nucleotide exchange factor 4 (Homo sapiens) (UniProt Q8WZA2); test: Confirmatory qHTS for antagonist of cAMP-regulated guanine nucleotide exchange factor 4 (EPAC2) (AID 1645885); also: nearly all actives have a fitted effect of over 25% in size
# [20] = target: Cytochrome P450 3A4 (Homo sapiens) (UniProt P08684); test: qHTS Assay for Inhibitors and Substrates of Cytochrome P450 3A4 (AID 884); also: nearly all actives have a fitted effect of over 50% in size; also: potency is read from the fitted curve at half-maximal effect
# Summary of the method: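 Luminescent readout of luciferin produced by CYP3A4 (20 nM) dealkylation of Luciferin-PPXE, 25 uM (its KM). NADPH-driven reaction ran 60 min at RT after 10 min compound preincubation; data scaled to 57 uM ketoconazole as 100% inhibition.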
# Rap guanine nucleotide exchange factor 4 (Homo sapiens), sequence (Q8WZA2 whole entry, looked up): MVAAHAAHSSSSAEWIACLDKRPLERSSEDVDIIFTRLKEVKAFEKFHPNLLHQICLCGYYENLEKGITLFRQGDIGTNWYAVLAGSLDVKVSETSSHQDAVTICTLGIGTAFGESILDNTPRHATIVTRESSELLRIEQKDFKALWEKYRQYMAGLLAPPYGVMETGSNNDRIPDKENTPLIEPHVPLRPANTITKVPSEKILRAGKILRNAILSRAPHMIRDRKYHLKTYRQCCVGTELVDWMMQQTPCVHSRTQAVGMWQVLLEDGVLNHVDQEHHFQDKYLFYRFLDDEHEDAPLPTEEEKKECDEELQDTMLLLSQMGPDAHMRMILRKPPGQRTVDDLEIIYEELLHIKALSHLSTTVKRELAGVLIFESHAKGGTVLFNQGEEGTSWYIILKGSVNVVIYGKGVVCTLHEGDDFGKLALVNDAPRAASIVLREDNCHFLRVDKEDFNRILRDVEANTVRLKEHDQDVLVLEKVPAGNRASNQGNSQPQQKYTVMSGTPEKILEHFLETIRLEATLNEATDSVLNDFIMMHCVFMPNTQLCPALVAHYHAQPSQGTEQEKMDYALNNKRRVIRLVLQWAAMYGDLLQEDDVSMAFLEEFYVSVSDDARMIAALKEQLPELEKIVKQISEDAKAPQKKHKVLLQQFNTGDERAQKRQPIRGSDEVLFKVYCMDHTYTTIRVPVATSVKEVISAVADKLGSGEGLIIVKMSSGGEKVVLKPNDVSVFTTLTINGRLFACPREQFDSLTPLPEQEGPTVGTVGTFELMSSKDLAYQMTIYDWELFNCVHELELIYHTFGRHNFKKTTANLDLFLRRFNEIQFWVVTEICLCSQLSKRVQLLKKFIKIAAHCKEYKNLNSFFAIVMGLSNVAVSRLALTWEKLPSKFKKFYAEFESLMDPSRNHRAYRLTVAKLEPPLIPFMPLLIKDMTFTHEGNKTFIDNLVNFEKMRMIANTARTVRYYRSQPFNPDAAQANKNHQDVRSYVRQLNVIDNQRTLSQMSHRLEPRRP
# Cytochrome P450 1A2 (Homo sapiens), sequence (P05177 whole entry, looked up): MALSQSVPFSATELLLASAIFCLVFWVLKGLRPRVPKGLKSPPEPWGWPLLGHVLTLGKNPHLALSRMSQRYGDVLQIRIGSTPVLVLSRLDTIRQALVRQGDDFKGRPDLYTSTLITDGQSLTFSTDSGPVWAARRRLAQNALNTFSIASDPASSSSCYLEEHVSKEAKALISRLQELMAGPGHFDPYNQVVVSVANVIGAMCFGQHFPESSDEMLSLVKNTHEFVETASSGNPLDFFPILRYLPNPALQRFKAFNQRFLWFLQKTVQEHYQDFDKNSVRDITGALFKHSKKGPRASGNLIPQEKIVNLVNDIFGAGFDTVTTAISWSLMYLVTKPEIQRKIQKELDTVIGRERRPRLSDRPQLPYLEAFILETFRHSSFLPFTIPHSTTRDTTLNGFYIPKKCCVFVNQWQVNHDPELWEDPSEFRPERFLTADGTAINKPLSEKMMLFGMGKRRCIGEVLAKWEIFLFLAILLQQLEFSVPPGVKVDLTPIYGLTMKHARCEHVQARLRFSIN
# Dual specificity protein kinase CLK4 (Homo sapiens), sequence (Q9HAZ1 whole entry, looked up): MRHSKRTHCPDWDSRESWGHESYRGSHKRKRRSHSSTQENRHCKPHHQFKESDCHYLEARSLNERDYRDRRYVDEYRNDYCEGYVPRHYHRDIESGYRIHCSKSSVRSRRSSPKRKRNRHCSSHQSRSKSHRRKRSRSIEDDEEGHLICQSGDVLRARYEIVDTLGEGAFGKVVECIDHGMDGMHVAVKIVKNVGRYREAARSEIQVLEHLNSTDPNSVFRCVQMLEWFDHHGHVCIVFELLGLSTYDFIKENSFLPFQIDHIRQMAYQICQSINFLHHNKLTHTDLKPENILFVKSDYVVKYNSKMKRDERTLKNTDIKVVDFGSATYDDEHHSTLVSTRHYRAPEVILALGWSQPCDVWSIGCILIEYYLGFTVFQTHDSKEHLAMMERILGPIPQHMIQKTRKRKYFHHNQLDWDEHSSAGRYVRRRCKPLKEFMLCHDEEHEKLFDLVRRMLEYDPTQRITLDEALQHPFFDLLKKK
# Ubiquitin carboxyl-terminal hydrolase 1 (Homo sapiens), sequence (O94782 whole entry, looked up): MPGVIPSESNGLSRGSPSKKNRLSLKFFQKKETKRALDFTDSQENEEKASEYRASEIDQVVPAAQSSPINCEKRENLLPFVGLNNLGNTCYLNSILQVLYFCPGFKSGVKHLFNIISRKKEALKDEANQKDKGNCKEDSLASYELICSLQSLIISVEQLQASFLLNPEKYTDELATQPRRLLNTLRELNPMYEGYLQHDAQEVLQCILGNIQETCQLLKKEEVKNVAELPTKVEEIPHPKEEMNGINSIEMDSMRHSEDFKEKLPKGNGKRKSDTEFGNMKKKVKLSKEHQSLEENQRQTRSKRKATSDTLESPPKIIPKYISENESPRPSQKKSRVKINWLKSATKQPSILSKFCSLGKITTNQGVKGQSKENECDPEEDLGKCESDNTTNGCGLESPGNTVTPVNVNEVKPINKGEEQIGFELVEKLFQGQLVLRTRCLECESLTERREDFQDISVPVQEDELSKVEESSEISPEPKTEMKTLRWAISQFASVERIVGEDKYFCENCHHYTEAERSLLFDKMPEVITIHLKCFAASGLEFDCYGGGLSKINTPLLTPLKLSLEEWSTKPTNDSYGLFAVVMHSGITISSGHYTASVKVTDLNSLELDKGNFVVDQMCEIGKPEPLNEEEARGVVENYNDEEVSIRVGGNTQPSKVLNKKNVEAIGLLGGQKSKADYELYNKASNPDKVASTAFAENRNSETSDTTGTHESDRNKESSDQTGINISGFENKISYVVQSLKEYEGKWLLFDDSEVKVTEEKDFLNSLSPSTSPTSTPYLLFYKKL
# Cytochrome P450 3A4 (Homo sapiens), sequence (P08684 whole entry, looked up): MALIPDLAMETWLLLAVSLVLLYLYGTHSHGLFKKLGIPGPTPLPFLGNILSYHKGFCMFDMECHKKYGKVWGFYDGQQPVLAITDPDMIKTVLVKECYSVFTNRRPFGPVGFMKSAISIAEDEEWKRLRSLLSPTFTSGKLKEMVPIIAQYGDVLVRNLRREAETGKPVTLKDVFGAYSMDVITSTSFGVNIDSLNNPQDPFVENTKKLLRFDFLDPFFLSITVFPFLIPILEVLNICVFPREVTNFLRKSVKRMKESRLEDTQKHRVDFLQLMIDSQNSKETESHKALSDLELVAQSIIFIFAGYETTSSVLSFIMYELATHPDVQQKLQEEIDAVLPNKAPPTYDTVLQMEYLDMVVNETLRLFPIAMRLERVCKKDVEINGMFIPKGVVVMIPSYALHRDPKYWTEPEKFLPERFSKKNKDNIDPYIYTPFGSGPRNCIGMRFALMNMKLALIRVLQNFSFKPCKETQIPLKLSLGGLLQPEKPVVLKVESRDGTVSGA
# Lysosomal acid glucosylceramidase (Homo sapiens), sequence (P04062 whole entry, looked up): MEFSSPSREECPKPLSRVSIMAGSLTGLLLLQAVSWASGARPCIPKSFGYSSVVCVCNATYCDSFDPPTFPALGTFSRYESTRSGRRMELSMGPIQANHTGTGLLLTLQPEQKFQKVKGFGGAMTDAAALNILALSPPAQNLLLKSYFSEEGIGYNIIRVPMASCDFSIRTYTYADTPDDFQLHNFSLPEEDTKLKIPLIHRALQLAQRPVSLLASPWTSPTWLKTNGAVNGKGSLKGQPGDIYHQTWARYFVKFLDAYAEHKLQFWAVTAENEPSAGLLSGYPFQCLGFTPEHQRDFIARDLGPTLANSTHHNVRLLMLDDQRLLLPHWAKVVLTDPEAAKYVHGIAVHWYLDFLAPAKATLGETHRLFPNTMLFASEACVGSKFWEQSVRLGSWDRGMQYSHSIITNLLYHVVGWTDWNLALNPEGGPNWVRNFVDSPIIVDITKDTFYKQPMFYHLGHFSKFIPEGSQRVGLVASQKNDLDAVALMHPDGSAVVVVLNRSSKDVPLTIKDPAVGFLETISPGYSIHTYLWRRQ
# 3',5'-cyclic-AMP phosphodiesterase 4B (Homo sapiens), sequence (Q07343 whole entry, looked up): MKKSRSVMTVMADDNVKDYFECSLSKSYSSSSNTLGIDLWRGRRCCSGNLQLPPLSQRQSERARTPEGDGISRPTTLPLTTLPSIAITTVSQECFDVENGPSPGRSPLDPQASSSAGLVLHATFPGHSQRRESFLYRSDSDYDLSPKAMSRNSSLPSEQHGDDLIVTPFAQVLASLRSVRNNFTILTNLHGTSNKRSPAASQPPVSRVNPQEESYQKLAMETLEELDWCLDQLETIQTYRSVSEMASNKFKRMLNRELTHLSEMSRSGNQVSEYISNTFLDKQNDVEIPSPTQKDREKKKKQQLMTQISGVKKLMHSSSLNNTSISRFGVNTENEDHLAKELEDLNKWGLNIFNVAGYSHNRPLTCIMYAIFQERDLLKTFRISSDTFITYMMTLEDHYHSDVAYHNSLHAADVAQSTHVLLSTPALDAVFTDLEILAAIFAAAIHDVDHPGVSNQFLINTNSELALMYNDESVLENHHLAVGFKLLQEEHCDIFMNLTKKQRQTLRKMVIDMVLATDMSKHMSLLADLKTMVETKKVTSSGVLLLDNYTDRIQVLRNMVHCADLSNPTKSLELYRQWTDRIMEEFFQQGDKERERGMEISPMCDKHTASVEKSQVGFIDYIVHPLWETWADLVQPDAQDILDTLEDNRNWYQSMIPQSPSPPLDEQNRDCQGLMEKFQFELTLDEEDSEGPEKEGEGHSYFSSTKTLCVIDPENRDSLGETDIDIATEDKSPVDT
Structure (SMILES),Potency [1],Potency [2],Potency [3],Potency [4],outcome [5],Potency [6],Potency [7],Potency [8],Potency [9],"activity change, negative = inhibition [10]",Potency [11],"activity change, negative = inhibition [12]","activity, negative = inhibition [13]",Potency [14],Potency [15],Potency [16],Potency [17],Potency [18],Potency [19],Potency [20]
N#C/C(=C\c1ccc(O)c(O)c1)C(=O)OCCc1cccs1,> 46 µM,> 46 µM,inactive,inactive,inactive,12.5 µM (active),inactive,inactive,,,,,,,,,,,,
O=c1c(-c2cc(F)cc(F)c2)nc2cncnc2n1Cc1ccccc1Cl,> 9.22 µM,> 46 µM,inactive,inactive,inactive,inactive,inactive,inactive,> 11.4 µM,5.85%,5.01 µM (active),-19.2%,-6.37%,inactive,inactive,inactive,inactive,inactive,inactive,
COc1ccc(Oc2ncc3ncc(=O)n(Cc4ccc(F)cc4)c3n2)cc1,> 9.22 µM,> 46 µM,,,inactive,inactive,inactive,,> 11.4 µM,,,-10.2%,-0.377%,inactive,,,,,,
COc1cccc(Cn2c(=O)c(-c3ccc(F)cc3)nc3cnc(N4CCOCC4)nc32)c1,> 9.22 µM,> 46 µM,inactive,,inactive,inactive,inactive,inactive,> 11.4 µM,,,,,inactive,inactive,inactive,inactive,inactive,inactive,
COc1ccc(CNc2ncncc2-c2ccccc2C)c(OC)c1,> 46 µM,> 46 µM,inactive,inactive,inactive,inactive,inactive,inactive,> 11.4 µM,,10 µM (active),5.66%,-4.15%,inactive,inactive,inactive,inactive,inactive,,398 nM (active)
O=C(O)c1cc(=O)c2cccc(O)c2[nH]1,,,,,inactive,,,,,,,,,,,,,inactive,,inactive
O=c1c(-c2ccc(Cl)cc2)nc2cncnc2n1Cc1ccccc1Cl,> 9.22 µM,> 46 µM,inactive,inactive,inactive,inactive,inactive,inactive,> 11.4 µM,8.01%,1.26 µM (active),-29.5%,13%,inactive,,,,,inactive,
